# Only some compounds are listed: those with a hit (about 3.5% of all), similar ones and a draw of the others.
# Rv3671c inh: inhibits the M. tuberculosis serine protease Rv3671c | P9WHR9 | inhibition, % at 5.96 µM | 320,000 compounds, 0.048% hits; in the data active means inhibition above about 38%;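 further: extracellular domain of Rv3671c used as enzyme; 0% = enzyme with DMSO and 100% = no enzyme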
# UGM FP inh: Mtb UDP-galactopyranose mutase inhibition. P9WIQ1. purified UGM, fluorescence polarization probe displacement. inhibition, % at 10 µM. 320,000 compounds, 0.06% hits. AID 504406; in the data active means inhibition above about 10%, passing the limit was not always enough
# Target sequence (P9WIQ1 whole entry, looked up): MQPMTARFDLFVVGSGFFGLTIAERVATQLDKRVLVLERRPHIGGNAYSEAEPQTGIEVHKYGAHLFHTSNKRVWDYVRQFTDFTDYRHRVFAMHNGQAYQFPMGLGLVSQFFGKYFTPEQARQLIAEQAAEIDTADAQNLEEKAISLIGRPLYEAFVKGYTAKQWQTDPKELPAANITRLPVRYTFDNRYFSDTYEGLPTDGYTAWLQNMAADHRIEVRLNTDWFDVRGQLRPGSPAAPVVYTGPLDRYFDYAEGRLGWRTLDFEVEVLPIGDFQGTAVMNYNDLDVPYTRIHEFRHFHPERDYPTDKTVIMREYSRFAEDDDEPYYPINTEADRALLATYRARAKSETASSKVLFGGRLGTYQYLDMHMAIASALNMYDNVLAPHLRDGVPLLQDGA
# Mtb FBA inh: inhibits M. tuberculosis FBA enzyme; P9WQA3; purified M. tuberculosis FBA, fluorescence read-out; inhibition, % at 1 µM; 360,000 compounds, 2.3% hits; AID 588726;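 further: 0% = vehicle and 100% = reference inhibitor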
# GDH-TPI counter-1: counter-screen for M. tuberculosis FBA inhibitors: GDH-TPI coupled enzymes; GDH-TPI coupled enzyme counterscreen, NADH absorbance; 360,000 compounds, 1.2% hits; inhibition, % at 4.8 µM; in the data active means inhibition above about 30%;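 further: 0% = DMSO wells and 100% = wells lacking the enzyme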
# Mtb FBA inh conf: confirmation of M. tuberculosis fructose-bisphosphate aldolase inhibitors | purified M. tuberculosis FBA, fluorescence read-out | inhibition, % at 1 µM | shares compounds with Mtb FBA inh | AID 651616 | 5,600 compounds, 78% hits;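 further: 0% = vehicle wells and 100% = reference inhibitor wells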
# GDH-TPI counter-2: counter-screen for M. tuberculosis FBA inhibitors: GDH-TPI coupled enzyme inhibition. GDH-TPI coupled enzyme counterscreen, fluorescence. shares compounds with Mtb FBA inh. 5,600 compounds, 81% hits. AID 652141. inhibition, % at 1 µM; in the data active means inhibition above about 10%
# GDH-TPI dose: inhibits GDH-TPI coupling enzymes in dose response. GDH-TPI coupled enzyme assay, fluorescence, artifact counterscreen. 170 compounds, 79% hits. shares compounds with Mtb FBA inh. AID 652145. IC50, µM; call rule not given here
# * = called active by the depositor; . = no result given; + = active, no number. Unless noted, no stated cut-off is given here; in the data, active means inhibition above about 27%; inactive means the rest.
SMILES,Rv3671c inh,UGM FP inh,Mtb FBA inh,GDH-TPI counter-1,Mtb FBA inh conf,GDH-TPI counter-2,others
CN(C)CCn1c(SCc2ccccc2C#N)nc2c(sc3ccccc32)c1=O,-4,0,50*,-1,75*,59*,
COc1cc(/C=N/NC(=O)C(N)=O)cc(OC)c1O,3,3,51*,14,+,+,
COCc1cc(C)nc(N2CCOCC2)c1C#N,1,1,32*,6,37*,37*,
CCOc1ccc(-c2nc(C#N)c(NCc3ccco3)o2)cc1,-8,1,53*,8,58*,50*,
O=C(O)/C=C\C(=O)Nc1ccccc1C(=O)NCc1ccccc1,-1,4,52*,10,-5,-3,
CCCCC(=O)Nc1cc2nn(-c3ccc(OC)cc3)nc2cc1C,-7,1,27*,-1,151*,121*,
CC(=O)Nc1sc(N/N=C/c2ccc(N(C)C)cc2)nc1-c1ccc(C)cc1,.,.,39*,40*,132*,102*,
COc1ccccc1N1C(=O)c2ccccc2NC1c1ccc(O)cc1 (configuration not stated),3,1,42*,-7,52*,45*,
COc1ccc(C(=O)NCc2ccc3c(c2)cc(C)n3C)cc1,5,5,1,13,.,.,
COc1ccc2oc(=O)c(C(=O)N3CCN(c4ccccc4)CC3)cc2c1,-8,2,2,14,.,.,
O=C(NCCc1c[nH]c2ccccc12)c1ccc2[nH]c(=O)c(=O)[nH]c2c1,-6,-2,3,4,.,.,
Cc1cccc(C)c1C(O)c1ncc(-c2ccccc2Cl)[nH]1 (configuration not stated),.,.,-3,1,.,.,
C=C(C)[C@@H]1CC=C(CN2CCC(CCOC)(C(=O)OCC)CC2)CC1,-2,2,3,-1,.,.,
COc1cccc(S(=O)(=O)N(C)C[C@@H]2Oc3cc(C#CCN(C)C)ccc3S(=O)(=O)N([C@H](C)CO)C[C@@H]2C)c1,.,.,2,-4,.,.,
Cc1cccc2nc(-c3cccnc3)c(NCCC(C)C)n12,-11,0,29*,4,+,+,
Cc1ccc(F)c(NC(=S)Nc2cccc3ccccc23)c1,-46,1,46*,7,55*,50*,
Cc1ccc2nc(-c3ccc(C#N)cc3)c(Cc3ccccn3)n2c1,.,.,61*,.,146*,94*,
COCOCCn1cc(CN2CCS(=O)(=O)N(Cc3ccc(-c4ccncc4)cc3)C(C(C)C)C2=O)nn1 (configuration not stated),.,.,-1,3,.,.,
CCNc1nc(Oc2ccc(C#N)cc2)cc(C(F)(F)F)n1,-2,1,56*,7,131*,88*,
O=[N+]([O-])c1ccc(-c2cnc(NO)nc2)cc1,10,2,1,16,.,.,
CCOC(=O)CN(c1ccccn1)S(=O)(=O)c1ccccc1,1,-1,35*,8,-2,-5,
COCc1cc(=O)n2[nH]c(-c3ccccc3)cc2n1,0,-1,33*,1,+,+,
CCOC(=O)C(=O)Nc1nnc(Cc2ccc(OC)c(OC)c2)s1,-4,1,-1,-1,.,.,
COC(=O)c1ccc(/C=N/Nc2nc3ccccc3[nH]2)cc1,12,1,1,14,.,.,
Cc1cc(OCC(=O)Nc2cccnc2)c2c(C)cc(=O)oc2c1,1,-2,78*,9,-2,-2,
Cc1cccn2c(=O)c(C=Nc3ccccc3)c(NCCO)nc12,1,2,39*,22,7,-2,
c1ccc(-c2nc3nc4ccccc4nc3n2Cc2ccco2)cc1,-9,0,3,26,.,.,
C[C@@H](NC(=O)/C(C#N)=C/c1ccc(O)c(O)c1)c1ccccc1,16,-1,-14,6,.,.,
Cc1oc2cc3oc(=O)c(CC(=O)NCCC(=O)O)c(C)c3cc2c1C,.,.,8,18,.,.,

# Bioassay records: PubChem BioAssay, several laboratories
